The whole screen tested about 330,000 compounds, of which about 100 (0.03%) were called active. Roughly 1% stayed inconclusive and do not appear here. What follows is part of a selection rich in actives, with near analogues and random picks from the rest. Unmarked numbers belong to inactive results. The call rests on the fitted dose curve; in most records, active means well fitted inhibition curve with a large enough effect; inconclusive means small, poorly fitted or top-dose-only effect; inactive means flat fitted curve, though single readings scatter.
tested on: Chaperonin Mm-Cpn (Methanococcus maripaludis); assay: Inhibitors of TCP-1 ring complex (TRiC) of Methanococcus maripaludis (MmCpn): qHTS; settings: purified Mm-Cpn ATPase, ADP Transcreener TR-FRET; series mostly up to 76.9 µM; activity, negative = inhibition: at the top concentration; further: nearly all actives have a fitted effect of over 80% in size;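 on Potency: enzyme at 25 nM with ATP substrate at 10 µM during the reaction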
Excerpt: The eukaryotic chaperonin TRiC (for TCP-1 ring complex) is an essential and conserved chaperone required for the folding and activation of 10-15% of the proteins encoded by the human genome. […] The TRiC complex consist of two stacked 7-9 membered rings, each containing a central cavity. Substrates are folded within the cavity in an ATP-dependent manner. TRiC is a complex of eight different, essential proteins. As each of the genes encoding the eight subunits is essential for cell viability and no protocol has been developed to over-express this enzyme to high levels. That is why several groups studying the TRiC chaperonin have turned to the archaeal homolog of TRiC, Methanococcus maripaludis (Mm-CPN), and have used this enzyme as a model system for the study of the type II chaperonin family. Small molecule inhibitors of the Mm-CPN enzyme would be extremely useful to study the mechanism of chaperonin activity. Importantly, TRiC and Mm-CPN both require ATP hydrolysis for function. Furthermore, the ATP binding sites are highly conserved among these type II chaperonins. This provides us with an easy, well tested and straightforward assay to identify inhibitors of chaperonin activity. The Mm-CPN assay was developed in 1536-well plate format using the HTRF Transcreener ADP assay kit (Cisbio, Bedford, MA). This assay applied the time resolved fluorescence resonance energy transfer (TR-FRET) principle. ATP in the presence of Mm-CPN is converted to ADP + Pi. An antibody labeled with Eu3+-Cryptate specific and bound to ADP labeled with […] (d2) competes with the unlabeled ADP generated by Mm-CPN. The resulting TR-FRET signal is inversely proportional to the concentration of ADP in the sample. In this assay a reduction in TR-FRET signal is observed with ATP turnover. NIH Chemical Genomics Center [NCGC] NIH Molecular Libraries Probe Centers Network [MLPCN] MLPCN Grant: DA030554-01A1 Assay Submitter (PI): Judith Frydman, Stanford University
Purified Mm-CPN was supplied by the laboratory of Dr. Judith Frydman. Protein samples were stored at -80C as single use aliquots. Protein was thawed in ambient temperature water bath and placed on ice once thawed. Buffer was prepared fresh day of screen. The buffer composition below was used to prepare the working solution of the Mm-CPN protein and ATP substrate. The buffer is comprised of 30 mM TRIS pH 7.4, 100mM KCl, 5mM MgCl2, and 1mM DTT. A final concentration of 25nM Mm-CPN and 10uM ATP per well were used in the screen. Instructions according to the manufacturer were followed for the ADP Transcreener kit. Used 1536 well Greiner white, medium binding (MB), solid bottom plates. Plates were read on the PerkinElmer EnVision plate reader using Excitation = 320 nm and Emission = […], 665 nm. Protocol- 1.Dispense 1.5ul per well of working [Mm-CPN] = 50nM (or 75 ng / well) 2.Spin plate at 1000 rpm for 30 seconds 3.23nl of compound transferred per well 4.Incubate at 37degC for 10 minutes 5.Dispense 1.5ul per well of working [ATP] = 20uM 6.Incubate at 37degC for 30 minutes 7.Dispense 3ul per well of Anti-ADP Cryptate / ADP-d2 mix (prepared as instructed by Cisbio) 8.Incubate at ambient for 30 minutes 9.Read using EnVision
On the % scale 0 is the no-effect control and ±100 the full control effect; potency means the concentration at half of the fitted maximal effect.

| SMILES | activity, negative = inhibition | Potency |
| --- | --- | --- |
| Cc1ccc(C(=O)OCC(=O)Nc2ccc(Cl)cn2)cc1S(=O)(=O)N1CCOCC1 | 1.87% (inactive) |  |
| CCn1c(=O)c(=O)n(CC)c2cc(N3CCCCC3)c(NC(=O)c3ccc(Cl)cc3)cc21 | -1.8% (inactive) |  |
| CCOc1ccccc1NS(=O)(=O)c1cc2c3c(c1)C(C)C(=O)N3CCC2 (centres undefined) | -0.707% (inactive) |  |
| CCCOC1CCCN(C(=O)c2cc(COc3cncc(Cl)c3)on2)C1 (centres undefined) | 0.635% (inactive) |  |
| COc1ccc2sc(-c3ccccc3OC)c(-c3ccc(OCCN4CCCC4)cc3)c2c1 | -12.8% (inactive) |  |
| Cc1ccc(NS(=O)(=O)c2ccc3c(c2)CC(=O)N3)cc1Cl | -0.241% (inactive) |  |
| Cc1nc(NC2=NC(C(=O)Nc3ccc(Cl)cc3)CC(=O)N2)nc2ccccc12 (centres undefined) | 0.566% (inactive) |  |
| c1ccc(-c2nnc3n2NC(c2ccc4c(c2)OCO4)S3)cc1 (centres undefined) | 1.41% (inactive) |  |
| Cc1nc(COc2cccc(Cl)c2)sc1C(=O)/C=C/N(C)C | -24.3% (inactive) |  |
| CSc1nc(-c2ccco2)nn1C(=O)c1ccccc1Cl | 2.44% (inactive) |  |
| CCc1ccc(Nc2n[n+](-c3ccccc3)c(-c3cccc(Cl)c3Cl)s2)cc1 |  | 56.2 µM (active) |
| Cc1cc(S(=O)(=O)NCC(C)C)ccc1OCC(=O)NC1CC1 | -0.397% (inactive) |  |
| Cn1c(=O)c2c(n(Cc3ccccc3)c1=O)NC(=O)C2CC(=O)N1CCc2ccccc2C1 (centres undefined) | -0.155% (inactive) |  |
| CC(OC(=O)Cc1ccc(F)cc1)C(=O)N1CCc2ccccc21 (centres undefined) | -0.947% (inactive) |  |
| CCc1nnc(NC(=O)C2CCN(C(=O)c3ccccc3C)CC2)s1 | 0.687% (inactive) |  |
| CC(=O)c1cn(CCCCCCCCCCn2cc(C(C)=O)c(=O)[nH]c2=O)c(=O)[nH]c1=O | -3.31% (inactive) |  |
| CC1(C)C/C(=C(/C#N)C(N)=O)CCO1 | -0.376% (inactive) |  |
| COc1ccccc1-c1sc2ccccc2c1-c1ccc(C(C)=O)cc1 |  | 31.6 µM (active) |
| Nc1c(Cl)cc(S(N)(=O)=O)cc1S(N)(=O)=O | 0.708% (inactive) |  |
| O=C(Cn1nc([N+](=O)[O-])nc1Br)NC1CCCCC1 | 2.19% (inactive) |  |
| CCOC(=O)Cc1csc(SCc2cc(=O)oc3cc(O)ccc23)n1 | 0.962% (inactive) |  |
| CC(C#N)(NC(=O)CN1CCN(S(=O)(=O)c2cc(C(F)(F)F)ccc2Cl)CC1)C1CC1 (centres undefined) | 3.45% (inactive) |  |
| N#Cc1ccc(-c2nc3cc(C#N)c(C#N)cc3nc2-c2ccccc2)cc1C#N | 0.293% (inactive) |  |
| CCOC(=O)c1c(CNCc2ccccc2F)c2sc(C)cc2n1C | 0.937% (inactive) |  |
| COc1ccc2c3c(c(=O)oc2c1)C1O[C@](CCCCN2C(=O)c4ccccc4C2=O)(Cc2c1ccc1ccccc21)O3 | 1.5% [at 15.4 µM] |  |

| SMILES | activity, negative = inhibition | Potency |
| --- | --- | --- |
| Nc1ccn(C2CC(O)C(CO)O2)c(=O)n1 (centres undefined) | 1.62% (inactive) |  |
| COc1ccc(OC)c(S(=O)(=O)N(C)CC(=O)N2CCN(c3ccccc3)CC2)c1 | -4.94% (inactive) |  |
| CCN(CC)S(=O)(=O)c1ccc(CNC(=O)CN2C(=O)NC3(CCc4ccccc43)C2=O)cc1 (centres undefined) | -3.53% (inactive) |  |
| O=C(Nc1cccc(C(=O)NC2CC2)c1)c1ccc(F)c(S(=O)(=O)N2CCOCC2)c1 | 1.05% (inactive) |  |
| Cc1nn(-c2ccccc2)nc1C(=O)OCC(=O)N1CCCCC1C (centres undefined) | -2.18% (inactive) |  |
| CCOC(=O)c1ccccc1NC(=O)COC(=O)C(Cc1c[nH]c2ccccc12)NC(C)=O (centres undefined) | -1.13% (inactive) |  |
| CCc1nn(CCCC(=O)Nc2ccc(C)cc2C)c(=O)c2cc3occc3n12 | 1.57% (inactive) |  |
| CC(=O)NC(c1cccs1)c1cc(Br)c2cccnc2c1O (centres undefined) | -1.32% (inactive) |  |
| Cc1cccc(C(=O)O)c1[N+](=O)[O-] | 0.41% (inactive) |  |
| CCCOc1ccc(C(=O)C(CCC(CNCC)C(=O)c2ccc(OCCC)cc2)CNCC)cc1 (centres undefined) | 0.107% (inactive) |  |
| C=C(C)c1cccc(C(C)(C)NC(=O)NC2CCCC2)c1 | 3.61% (inactive) |  |
| O=C(CCNC(=O)c1ccc([N+](=O)[O-])cc1)NC1CCCCC1 | -2.91% (inactive) |  |
| Cc1ccc2nc(SCc3nnc(-c4ccccc4[N+](=O)[O-])o3)c(C#N)cc2c1 | 0.0284% (inactive) |  |
| O=C1CC(=O)Nc2cc(S(=O)(=O)N3CCN(c4cccc(C(F)(F)F)c4)CC3)ccc2N1 | 3.32% (inactive) |  |
| COc1ccc(CNC(=O)CN2C(=O)NC3(CCCc4sccc43)C2=O)cc1 (centres undefined) | -1.41% (inactive) |  |
| CC1(C)O[C@@H]2CC3C4C[C@H](F)C5=CC(=O)C=CC5(C)C4C(O)CC3(C)[C@]2(C(=O)CO)O1 (some centres undefined) | 1.04% (inactive) |  |
| CC(=O)Nc1ccc(Nc2ncnc3c2nnn3Cc2ccccc2Cl)cc1 | 1.07% (inactive) |  |
| CC(C)CNC(=O)/C=C/C(=O)O |  | inactive |
| O=C(CNCc1ccc(Cl)cc1)Nc1cccc(C(=O)O)c1 | -0.15% (inactive) |  |
| Cc1ccc(NC(=O)Nc2cccnc2)cc1 | 1.12% (inactive) |  |
| CC(C)C(NC(=O)c1c(F)cccc1F)C(=O)NCc1ccncc1 (centres undefined) | -4.23% (inactive) |  |
| COC(=O)c1ccc(/C=C/c2c(-c3ccc(OC)cc3)sc3ccccc23)cc1 | 1.68% (inactive) |  |
| CCCN1Cc2cccc(C(=O)Nc3ccc(S(=O)(=O)N4CCCCCC4)cc3)c2C1=O | -4.72% (inactive) |  |
| O=C(NCc1ccccc1CN1CCCC1)C1CCN(S(=O)(=O)c2ccc(Cl)cc2)CC1 | -0.604% (inactive) |  |
